Laboratory results as given in PubChem BioAssay (NCI).
About 83,000 compounds went through this panel and 20% of them were active in at least one assay; those are over-represented in the sample as a whole.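 96-well plates, one dose, 48 hours. Percent growth reported; active if below 10.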 Values without a mark were called inactive. The source made the active and inactive calls.

What follows are compounds tested on RPMI-8226 leukemia (assay: NCI-60 one-dose screen, 48 h (100 = growth as untreated, 0 = no growth, -100 = all killed)). Conditions: 10 µM unless noted.
Description: Growth inhibition of the RPMI-8226 human tumor cell line is measured as a screen for anti-cancer activity. Cells are grown in 96 well plates and exposed to the test compound for 48 hours. Compounds are tested at a single concentration, which is 10^-5 M for most compounds. The reported endpoint is percent growth (GI% or GIPRCNT), where numbers from 0 - 100% represent growth inhibition, and numbers from -100% - 0 represent cell death. For example, a value of 40 represents 60% growth inhibition. A value of 0 means no net growth occurred over the course of the experiment. A value of -40 indicates 40% of cells at the beginning of the experiment died by the end of the experiment. A value of -100 means all cells are dead at the end of the experiment.
NCI-60 Human Tumor Cell Lines Screen was performed using the standard one-dose NCI protocol, which is described in more detail at https://dtp.cancer.gov/discovery_development/nci-60/default.htm.
Compounds with GIPRCNT values below 10 were considered active. Activity score was based on GIPRCNT using the following formula: […]
Score is 0 for GIPRCNT values of 100 or above, 50 for GIPRCNT values of 0, and 100 for GIPRCNT values of -100.

Row | Compound | growth
1 | CC(C)(C)NC(=O)C(OC(=O)C1CCc2cc(F)ccc2O1)c1ccccc1Cl (stereo not given) | 99%
2 | Cc1ccccc1N1C(c2ccccc2)=NNC12C=CC(=O)c1c(O)cccc12 (stereo not given) | 83.8%
3 | CC(=O)N[C@@H](CCC(N)=O)C(=O)O | 107%
4 | CSCCC1NC(=O)C(C(C)=Nc2ccccc2)=C1O (stereo not given) | 115%
5 | Cc1ccc2cc3c(NC(=O)c4cccnc4)nn(C)c3nc2c1 | 76.3%
6 | COC1=CC(c2ccc[nH]2)=N/C1=C\c1[nH]c(C)c(C(=O)CCCCCCCCC(=O)O[C@H]2CC[C@H]3C4CCc5cc(O)ccc5C4CC[C@]23C)c1C (stereo not given in full) | 33.2%
7 | CCOC(=O)c1c(NC(=O)c2ccccc2)sc2c(O)c(CN(CC)CC)ccc12 | 18.2%
8 | COc1cc2nccc(Oc3ccc(NC(=O)C4(C(=O)Nc5ccc(F)cc5)CC4)cc3)c2cc1OC(=O)c1ccc(N)cc1 | 10.4%
9 | COC(=O)c1cc(Cl)cc([N+](=O)[O-])c1O | 93.3%
10 | CC(C)CC(NC(=O)OCC1c2ccccc2-c2ccccc21)C(=O)O (stereo not given) | 101%
11 | CCCCc1n(Cc2ccc3ccccc3n2)cc[n+]1Cc1ccc2ccccc2n1 | -20.3% (active)
12 | CC(C)COC(=O)NC(C)(C)C | 103%
13 | CN1CCN(Cc2ccc(NC(=O)c3cccc(C#Cc4cnc(N)c5ncccc45)c3F)cc2C(F)(F)F)CC1 | -9.88% (active)
14 | c1ccc(C(Nc2ccccn2)(c2ccccc2)c2ccccc2)cc1 | 34.7%
15 | Cn1c(=O)c2c3c(oc2c2ccccc21)C(=O)c1ccccc1C3=O | 51.1%
16 | CCOC(=O)C1=C(C)NC(SCc2nnc(-c3ccc(Cl)cc3)o2)=NC1c1ccc(Cl)cc1 (stereo not given) | 35.8%
17 | O=C(Nc1ccc(OS(=O)(=O)c2ccc(F)cc2)cc1)C12CC3CC(CC(C3)C1)C2 | 12.3%
18 | CCOC(=O)c1ccccc1SC(C[N+](=O)[O-])c1ccccc1 (stereo not given) | -41.5% (active)
19 | COCCn1c(Nc2ccc(C(=O)NO)cc2)nc2ccccc21 | 44%
20 | CC(=O)[C@H]1CC[C@H]2[C@@H]3CC[C@H]4CC=CC[C@]4(C)[C@H]3CC[C@]12C | 65.5%

Row | Compound | growth
21 | O=c1[nH]c2cc(Cl)c(Cl)cc2o1 | 111%
22 | CC(C)NC(=O)OCC#CCOC(=O)NC(C)C | 103%
23 | Cc1nc2ccc(Nc3nc(Cl)nc(N4CCOCC4)n3)cc2n1Cc1ccccc1 | 74.4%
24 | O=C1Nc2ccccc2/C1=C/c1c[nH]c2ccccc12 | 77.1%
25 | Cc1nc2c(-c3cnc(N)nc3)nc(N3CCOCC3)nc2n1C(C)C | 12.8%
26 | Fc1cc(-c2nnc3sc(-c4ccc(Cl)cc4)nn23)c(Cl)cc1Cl | 102%
27 | CC1=C(C(=O)Nc2ccc(F)cc2)C(c2ccccc2)C2=C(CC(C)(C)CC2=O)N1 (stereo not given) | 41.3%
28 | Oc1c(C(c2ccc(F)cc2)N2CCCCC2)ccc2cncnc12 (stereo not given) | 22.1%
29 | Nc1ccc(C(OC(=O)c2cc3ccccc3c(Cc3c(O)c(C(=O)OC(c4ccc(N)cc4)(c4ccc(N)cc4)c4ccc(N)cc4)cc4ccccc34)c2O)(c2ccc(N)cc2)c2ccc(N)cc2)cc1 | 2.08% (active)
30 | N=c1n(Cc2ccccc2)c(N)cc(=O)n1Cc1ccccc1 | 42.6%
31 | COc1ccc(C2C3CCc4ccccc4C3=NN2C(=O)c2cc(OC)c(OC)c(OC)c2)cc1O (stereo not given) | 45.7%
32 | CC(=O)O[C@H]1[C@H](CC#CC#CC[C@@H]2C[C@]3(C)[C@H]4CC=C5[C@H]6[C@@H](C)[C@H](C)CC[C@]6(C(=O)NCCN(CCN)CCN)CC[C@@]5(C)[C@]4(C)CC[C@H]3C(C)(C)[C@H]2OC(C)=O)C[C@]2(C)[C@H]3CC=C4[C@H]5[C@@H](C)[C@H](C)CC[C@]5(C(=O)NCCN(CCN)CCN)CC[C@@]4(C)[C@]3(C)CC[C@H]2C1(C)C | 26.6%
33 | Cc1c(C)c(C)c([N+](=O)[O-])c([N+](=O)[O-])c1C | 119%
34 | CC1CCN(Cc2ccc(NC(=O)c3cc4ccc5cccnc5c4[nH]3)cc2)CC1 | 19.8%
35 | COc1cc2c(cc1C)NC(=O)/C2=C\c1c[nH]c2ccccc12 | 59.7%
36 | C=CCn1c(C)nc2cc(Nc3nc(N4CCOCC4)nc4nc[nH]c34)ccc21 | 71.9%
37 | Clc1ccc2c(c1)-c1ccccc1C1=NCCN12 | 33%
38 | COc1ccc(/C=C2\Cc3c(Br)cccc3C2=O)c(OC)c1 | 60.9%
39 | C#CCNC(=S)N/N=C(\C)c1ccccn1 | 12.9%
40 | CCCNC(=S)N/N=C(\C)c1ccccn1 | 20%
